Data: the supplement of paper PMC3334620
Over roughly 33,000 sequences, “E-score (-0.5 to 0.5)” has its median near -0.036; the highest 2% begin near 0.37. The entries come from a sample that favours the highest values as a whole.

What follows are sequences tested against T1, Yer064c (UniProt P40041) (assay: PBM E-score (8-mer binding enrichment) (E-score (-0.5 to 0.5)); higher = stronger / more preferred TF binding). Details: protein concentration: 200 nM; construct: GST-full length.
T1 sequence: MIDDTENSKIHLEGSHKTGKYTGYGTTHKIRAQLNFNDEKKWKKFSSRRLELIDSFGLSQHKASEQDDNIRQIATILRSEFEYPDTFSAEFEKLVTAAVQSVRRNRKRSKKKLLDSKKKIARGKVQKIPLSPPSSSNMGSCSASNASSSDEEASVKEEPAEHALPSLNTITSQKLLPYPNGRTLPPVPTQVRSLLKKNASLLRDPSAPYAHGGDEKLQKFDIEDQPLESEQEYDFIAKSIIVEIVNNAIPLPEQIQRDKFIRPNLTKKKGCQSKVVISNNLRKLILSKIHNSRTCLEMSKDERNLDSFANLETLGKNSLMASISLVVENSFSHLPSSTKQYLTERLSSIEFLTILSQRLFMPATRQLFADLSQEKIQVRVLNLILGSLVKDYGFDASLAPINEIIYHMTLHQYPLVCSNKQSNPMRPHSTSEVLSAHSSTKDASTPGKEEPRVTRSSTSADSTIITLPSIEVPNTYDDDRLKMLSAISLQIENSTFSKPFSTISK
Method: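 Universal 'all 10-mer' protein binding microarrays (Agilent AMADID 015681) probed with GST-tagged S. cerevisiae TFs (full-length or DBD) made by in vitro transcription/translation (PURExpress), about 100-200 nM. Bound TF was detected with fluorescent anti-GST. Each ungapped 8-mer (which stands for itself and its reverse complement) is scored by the PBM enrichment score (E-score), a modified Wilcoxon-Mann-Whitney statistic from -0.5 to +0.5, computed with the Universal PBM Analysis Suite. Scale: above 0.35 generally sequence-specific binding.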

Row | Sequence | PBM E-score
1 | GGTGACGA | -0.0961
2 | AACTATGA | 0.237
3 | AAGTCGTA | 0.328
4 | AAAACGGT | -0.155
5 | ATGTCACG | -0.123
6 | ACACCCAA | -0.0135
7 | AGTAGTCC | 0.302
8 | CTAATCGC | 0.128
9 | TCTAATAA | 0.115
10 | GCTCATCA | 0.184
11 | CCTGCGCA | -0.352
12 | CACTTTGA | 0.184
13 | AATGGAGA | -0.0502
14 | AAAACTAA | 0.134
15 | CCCATTAA | -0.0295
16 | CGAATCAA | 0.272
17 | CGGAATCC | -0.0704
18 | TAGTCATA | 0.489
19 | CATCATCA | 0.161
20 | AAGACACG | -0.0488
21 | ATAGTCAC | 0.481
22 | GGGAGTAA | 0.00383
23 | CGGCAAGA | -0.115
24 | ATTGGACA | -0.0986
25 | ACGTCTAA | 0.0568

Row | Sequence | PBM E-score
26 | AGCAGGAG | -0.0429
27 | TGACTAAA | 0.484
28 | AACTGAAC | -0.119
29 | AGATTCAA | 0.314
30 | AGGTGACA | -0.0676
31 | AGAGAGTC | 0.409
32 | CTCACGCC | 0.172
33 | AAACCACA | -0.0212
34 | AGGTCACC | 0.00721
35 | AGTCACGA | 0.466
36 | GACTAATC | 0.439
37 | ACTCAGCT | 0.216
38 | GCGTCAGA | -0.116
39 | GAGAATCC | -0.141
40 | AGCACTCA | 0.119
41 | GCGGCTAC | -0.0969
42 | CTCATGAA | 0.202
43 | ACGACTAT | 0.401
44 | CTCGATTA | 0.186
45 | CATTAGTC | 0.421
46 | TGATTCAA | 0.466
47 | CCTCACAA | 0.038
48 | CGTCTTCA | -0.115
49 | AAGAGCGG | -0.214
50 | AGAGTCCG | 0.212

Row | Sequence | PBM E-score
51 | CCCTCTGC | -0.226
52 | AAATCAGA | 0.158
53 | ATGTTATA | -0.0918
54 | GATTAATC | 0.391
55 | CTAGTCGC | 0.316
56 | AGGTAGTA | 0.0729
57 | GGACGTAC | -0.0832
58 | ACAAGACG | -0.027
59 | CGACTCCA | 0.378
60 | CTCTGTCC | -0.14
61 | AAGTGATC | 0.103
62 | GGTCAGCA | -0.0951
63 | AGTTTAGG | 0.0907
64 | CGGTGGGC | -0.341
65 | AAGCGACT | 0.369
66 | CTCAAATC | 0.158
67 | GGTAATGA | 0.189
68 | AAATGATT | 0.437
69 | AATATGGA | -0.0374
70 | AATCATGA | 0.43
71 | GCTTGCCC | -0.427
72 | CTCTCGGA | 0.144
73 | AATCAGGC | 0.306
74 | GACTCGCA | 0.414
75 | CATACGAC | 0.158

Row | Sequence | PBM E-score
76 | ATAAGTCG | 0.223
77 | CATCACTA | 0.0474
78 | ATCGTGAG | 0.124
79 | AATAGTCA | 0.478
80 | AATCAATG | 0.236
81 | AGAGTCTG | 0.147
82 | ACTCAGTC | 0.411
83 | GACAGTCA | 0.409
84 | CCCTCCCA | -0.298
85 | CGAGAGTC | 0.421
86 | GACTATAC | 0.413
87 | CGATAGCC | -0.0746
88 | ACACAGTC | 0.285
89 | CTTAATAA | 0.136
90 | AGATGGTC | -0.295
91 | CAGTCGTA | 0.265
92 | CGTGACCC | 0.0177
93 | AAATCACC | 0.328
94 | AAACGAGA | 0.0214
95 | CTTTCAAA | 0.0256
96 | ACATGAGT | 0.375
97 | CGTCTTAC | -0.141
98 | GAGCGTAA | 0.0724
99 | ACCTTGAA | 0.0165
100 | CCGCAAGC | -0.268

Row | Sequence | PBM E-score
101 | CCGTACAG | -0.123
102 | CTAGTCCC | -0.135
103 | AGTCTTCC | 0.432
104 | ATCAATCC | -0.0246
105 | AATTACCT | 0.0151
106 | CTTTAATC | 0.29
107 | CCACTCCA | -0.0978
108 | ACGCCATC | -0.136
109 | GACTAAAC | 0.435
110 | AACTCCAT | 0.0309
111 | AGTGATTA | 0.4
112 | AGTCCTAT | 0.306
113 | AGACTAGA | 0.276
114 | CTTGACTC | 0.463
115 | ACTAGTCC | 0.164
116 | AAGCACCG | -0.164
117 | ACACTCAT | 0.25
118 | GTCTTGTA | 0.0119
119 | GCGACTAA | 0.442
120 | CAGTAGCC | -0.116
121 | ACTCGTAT | 0.107
122 | CACTCTTA | -0.016
123 | AAGGATCC | -0.15
124 | CCATAAAG | -0.178
125 | CACTCGAC | -0.0515

Row | Sequence | PBM E-score
126 | GGAACTGA | -0.00126
127 | AGACACTG | 0.0291
128 | AACTACCC | -0.158
129 | AGGTGACG | -0.188
130 | ACGAGTCG | 0.383
131 | GAAGACCC | -0.0698
132 | AATGTGAC | 0.203
133 | CGATTAGA | 0.0752
134 | GGTCAGAA | -0.00031
135 | CATCATAG | 0.25
136 | GACTATTA | 0.379
137 | ATTGACGA | 0.188
138 | CCACAAAG | -0.0168
139 | CAAGCCAG | -0.139
140 | CCCCGTAA | -0.0314
141 | CGAGAGTA | 0.0908
142 | GGAGACTA | 0.375
143 | TCGAGTAA | 0.11
144 | CACCCTGC | 0.118
145 | ACGAATCC | 0.171
146 | AGGGGGGA | -0.362
147 | ATATAGTA | 0.128
148 | AAAGACTC | 0.409
149 | GAAGTGCC | -0.336
150 | ATTCACGG | 0.196

Row | Sequence | PBM E-score
151 | CATCACGA | 0.132
152 | CCGGACTA | 0.103
153 | CATTTCGA | -0.0334
154 | GACACGCA | -0.104
155 | AAGAATCA | 0.392
156 | CGGTCACA | -0.132
157 | AAGTCAGT | 0.362
158 | AGTCGTGG | 0.373
159 | ACAGTCAG | 0.378
160 | ACTATTCA | 0.106
161 | AGTTGCCA | -0.223
162 | CTGACCAG | -0.0138
163 | TACGCATA | -0.0887
164 | ATGGAGTC | 0.398
165 | CCAAGTTA | 0.0576
166 | CCGTACGA | -0.0292
167 | AGCTACGG | -0.0957
168 | AGTCTTGG | 0.315
169 | CGTCATCC | -0.131
170 | ATGTACTG | 0.0673
171 | AAAGTCGT | 0.258
172 | GAAAGAAA | -0.0206
